# Assay results published in PubChem BioAssay AID772 (SRMLSC, 2007).
# Hit rate of the full screen: of about 3,300 compounds, about 20 (0.6%) were called active.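 The calls were made as follows: active = growth inhibition above 90%, meaning viable cell count cut by more than 90% versus vehicle controls; inactive = growth inhibition below 90%.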 The list comes from a sample in which actives are over-represented; it also holds similar structures and randomly drawn compounds.
# Assay: HT29 colon tumor cell growth inhibition, primary screen, imaging, high content imaging, 72 h, CellTiter-Glo (AID 772);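 as to condensed nuclei: condensed means nuclear area below control median minus 1.5 SD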
# Conditions: HCS imaging cell count, at 10 µM, stronger effect = higher value; for condensed nuclei: measured here: percent cells with condensed nuclei
# [1] = measured here: ATP CellTiter-Glo viability
SMILES,growth inhibition,growth inhibition [1] [%],condensed nuclei [%]
CCO/C(C)=N/n1c2nc3ccccc3nc2c2c(=O)n(Cc3ccccc3Cl)c(C)nc21,-20.7% (inactive),-31,2.79
COC(=O)C1C(=O)CC(C)(O)C(C(=O)OC)C1c1ccccc1F (stereo not drawn),19% (inactive),-32.9,2.72
Cn1cc(Br)cc2nc(C(F)(F)F)nc1-2,1.5% (inactive),19.5,22.8
Cc1cc(=O)oc(C)c1C(=O)NCC1CCCO1 (stereo not drawn),13.8% (inactive),8.51,7.86
C=CCOC(=O)C1=C(C)OC(N)=C(C#N)C1c1ccoc1 (stereo not drawn),45.6% (inactive),21.7,6.32
COC(=O)c1ccc(-c2sc3nc(N4CCOCC4)c4c(c3c2N)CCCC4)o1,89.6% (inactive),82.9,55.6
CC(C)Sc1nnc2n(CCc3ccccc3)c(=O)c3c4c(sc3n12)COC(C)(C)C4,0.75% (inactive),-42.2,1.47
C=CCc1cccc(CNc2nc3ccccc3n2C(C)C)c1O,95.1% (active),88.3,14.6
Cc1ccc2[nH]c3c(N4CCOCC4)ncnc3c2c1,-53.8% (inactive),-45.3,5.07
Cc1ccc(OCC(=O)NCC(=O)n2nc(C)cc2C)cc1,-54.1% (inactive),-44.3,2.73
Cn1c(OCc2ccco2)nc2c1c(=O)n(Cc1ccc(Cl)c(Cl)c1)c(=O)n2C,-4.69% (inactive),-10,6.05
COc1ccc2[nH]c(C)c(C(=O)CN3CCc4cc(OC)c(OC)cc4C3)c2c1,-33.9% (inactive),-14.6,2.58
COc1ccc2[nH]c3c(N4CCN(Cc5ccc6c(c5)OCO6)CC4)ncnc3c2c1,20.7% (inactive),21,1.08
C=CCc1cccc(/C=N/n2cnnc2)c1O,34.7% (inactive),20.1,13.3
CCCCCSc1nc(N2CCOCC2)c2c(c1C#N)CC(C)(C)OC2,69.6% (inactive),74.9,29.7
CN(C)CC(O)COc1ccc(C(C)(C)c2ccc(OCC(O)CN(C)C)cc2)cc1 (stereo not drawn),61.9% (inactive),98.3,18.1
c1ccc2c(c1)[nH]c1c(N3CCSCC3)ncnc12,57.2% (inactive),14.5,5.16
O=C1[C@@H]2[C@H](C(=O)N1n1cnnc1)[C@H]1C=C[C@@H]2C1,-36.7% (inactive),4.74,7.85

SMILES,growth inhibition,growth inhibition [1] [%],condensed nuclei [%]
C=CCc1cccc(/C=N/c2ncn[nH]2)c1O,-6.01% (inactive),-17.7,2.92
COc1cc2nc(N3CCN(C(=O)c4ccco4)CC3)nc(N)c2cc1OC,94.7% (active),67.4,30.2
CC1(C)CC(=O)C2=C(C1)OC(N)=C(C#N)C2C1C=CCCC1 (stereo not drawn),59.5% (inactive),32.2,3.5
O=C(NCCC1=CCCCC1)c1ccc(=O)oc1,45.9% (inactive),19.6,21.8
N#C/C(=N\O)c1nc(-c2ccccc2)cs1,-131% (inactive),-49.8,3.16
COC(=O)NC(Nc1sc2c(c1C(N)=O)CCCC2)(C(=O)OC)C(F)(F)F (stereo not drawn),-86.9% (inactive),-40.6,3.2
Cc1ccc(N2C(=O)C3ON(c4ccccc4)C(c4ccncc4)C3C2=O)c(C)c1 (stereo not drawn),10.2% (inactive),1.38,8.14
Cc1cc(C)nc(N(C#N)CC(=O)N(c2ccccc2)C(C)C)n1,-23.3% (inactive),-17.6,7.69
CCc1[nH]c(=O)c(C#N)c2c1CSC(C)(C)C2,9.49% (inactive),-3.16,4.45
COC(=O)[C@@H](N)Cc1ccc(O)cc1,-11.9% (inactive),12.5,9.88
Cc1ccc(-c2nnc(-c3cccc(Br)c3)o2)cc1,20.1% (inactive),-5.25,0
CC1CCN(c2oc(-c3ccccc3Cl)nc2C#N)CC1,39.9% (inactive),-1.14,4.72
Cc1nc2sccn2c(=O)c1CCN1CCC(=C(c2ccc(F)cc2)c2ccc(F)cc2)CC1,93.1% (active),84.8,24.1
C=CCOC(=O)C1=C(C)NC(SCC(=O)Nc2ccc(C)c(Cl)c2)=C(C#N)C1c1ccco1 (stereo not drawn),81.3% (inactive),81.8,10.5
COC(=O)C(NC(C)=O)(Nc1ccc(Br)cn1)C(F)(F)F (stereo not drawn),-46.6% (inactive),-39,2.33
N#Cc1c(N)nc(SCC(=O)NCCc2ccccc2)c(C#N)c1-c1cccs1,31.9% (inactive),4.22,7.98
CCOc1cccc(-c2nnc3sc(-c4cc(OC)c(OC)c(OC)c4)nn23)c1,-44.5% (inactive),-50.4,2.45
CCOC(=O)CSc1nc(NC#N)nc(N(CC)CC)n1,-10.6% (inactive),-34.2,2.47
